A number with no mark means an inactive call. Calls of active or inactive are those of the source. The call rests on the fitted dose curve; in most records, active means well fitted activation curve with a large enough effect; inconclusive means small, poorly fitted or top-dose-only effect; inactive means flat fitted curve, though single readings scatter.
Experiment: Cellular Toxicity (caspase-3) SK-N-SH (AID 661);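 on caspase-3 activation: 0% = DMSO basal and 100% = 10 µM staurosporine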
Conditions: SK-N-SH caspase-3 activation, qHTS; series mostly up to 91.7 µM; caspase-3 activation: at the top concentration
Source text: NIH Chemical Genomics Center [NCGC]
NIH Molecular Libraries Screening Centers Network [MLSCN]
National Institutes of Environmental Health Sciences [NIEHS]
National Toxicology Program [NTP]
We have developed a 1536-well cell-based assay for quantitative high throughput screening (qHTS) against a number of cell lines to determine in vitro caspase 3/7 activity of small molecules. This particular assay uses the SK-N-SH cell line which is derived from human neuroblastoma.
NCGC Assay Protocol Summary:
The Caspase-Glo 3/7 assay (Promega) is a homogeneous method to measure caspase-3 and caspase-7 activities in cultured cells. The quantitation of caspase 3/7 activity is based on the cleavage of a peptide-aminoluciferin substrate. After caspase cleaves the substrate the free aminoluciferin is liberated and serves as the substrate of luciferase, which generates the light. The luminescent signal is proportional to amount of caspase 3/7 activity present.
Using the Caspase-Glo 3/7 assay, the amount of caspase 3/7 activity was measured in the SK-N-SH cell line with complete culture medium following compound treatment for 16 hours. The assay was performed in opaque white 1536-well plates. In the screen, tamoxifen and staurosporine were used as positive controls. Library compounds were measured for their ability to cause the activation of caspase 3/7 in the cell line, as reflected by an increase in luminescence signal, in a concentration-dependent manner. Data were normalized to the controls for basal activity (DMSO only) and 100% stimulation (10 uM staurosporine). AC50 values were determined from concentration-response data modeled with the standard Hill equation.
qHTS protocol for caspase 3/7 assay in SK-N-SH cells
[Step] [Parameter] [Value] [Description]
1. Reagent; 5 uL; 1500 SK-N-SH cells/well
2. Time; 5 hr; 37 °C incubation
4. Controls; 23 nL; Tamoxifen 0.23 uM to 100 uM & staurosporine 1.4 pM to 100 uM
5. Time; 16 hr; 37 °C incubation
6. Reagent; 5 uL; Caspase-Glo 3/7 reagent
7. Time; 1 hr; Room Temperature
8. Detection; Luminescence; Viewlux plate reader
Keywords: caspase 3/7, apoptosis, SK-N-SH cell line, luminescence, NTPHTS, NTPHTS_NCGC, NIEHS, EPA, DSSTox, MLSMR, MLSCN, NIH Roadmap, qHTS, NCGC
Potency means the concentration at half of the fitted maximal effect.

| Compound | caspase-3 activation [%] | Potency |
| --- | --- | --- |
| N#CCc1ccccc1 | -0.886 |  |
| O=[N+]([O-])c1c(Cl)c(Cl)c(Cl)c(Cl)c1Cl | -0.332 |  |
| Cc1cccc(C)c1N | 0.177 |  |
| O=[N+]([O-])c1ccc2c3c(cccc13)CC2 | -0.826 |  |
| CC(C)(C)OOC(=O)c1ccccc1 | 2.09 |  |
| Nc1c(Br)cc([N+](=O)[O-])cc1[N+](=O)[O-] | -0.606 |  |
| C=CC(=O)OCC(CC)CCCC (stereo not given) | -0.0465 |  |
| c1ccc2c(c1)CCNC2 | -1.43 |  |
| OCCOCCO | -2.09 |  |
| CN(C)C(=O)Cl | -0.0179 |  |
| Cc1ccc2c(C)cccc2c1 | -0.176 |  |
| ClCc1ccccn1 | 1.81 |  |
| C=CC(=O)OC | -0.967 |  |
| Cc1cc(N=Nc2ccccc2C)ccc1N | -2.84 |  |
| BrCC(Br)(Br)Br |  | 25.1 µM (active) |
| C=CC(=O)OCC(C)C | 0.239 |  |
| CCCBr | 1.84 |  |
| CC(C)OS(C)(=O)=O | 3.79 |  |
| ClCC(Cl)Cl | 0.537 |  |
| Cc1ccc(N=C=O)cc1N=C=O | 0.372 |  |

| Compound | caspase-3 activation [%] | Potency |
| --- | --- | --- |
| O=C(O)CCl | 1.2 |  |
| C=CCBr | -1.59 |  |
| O=C(Cl)OCc1ccccc1 | 1.3 |  |
| CC(C)[C@]12CC(=O)[C@H](C)[C@H]1C2 | 1.51 |  |
| N#CC(Br)Br | 8.18 |  |
| ClCC(Cl)CCl | 0.444 |  |
| CC(C)(COCC1CO1)COCC1CO1 (stereo not given) | 14.3 |  |
| COc1c(C(C)(C)C)cc([N+](=O)[O-])c(C)c1[N+](=O)[O-] | -1.17 |  |
| O=[N+]([O-])c1ccccc1O | -0.0288 |  |
| S=c1[nH]c2ccccc2[nH]1 | -0.146 |  |
| CC(C)CON=O | -1.01 |  |
| C=CCc1cc(OC)c2c(c1)OCO2 | 0.0566 |  |
| CC[N+](=O)[O-] | 0.266 |  |
| CN1CSC(=S)N(C)C1 | 0.843 |  |
| ClC(Cl)(Cl)C(Cl)(Cl)Cl | -1.7 |  |
| CC12CC1(C)C(=O)N(c1cc(Cl)cc(Cl)c1)C2=O (stereo not given) | -0.548 |  |
| Cl/C=C\Cl | -0.569 |  |
| O=[N+]([O-])c1ccccc1CCl | 6.74 |  |
| O=[N+]([O-])c1cc(Cl)c(Cl)cc1Cl | -0.995 |  |
| O=S(=O)(O)F | 0.152 |  |

— PubChem BioAssay (NCATS)
